# Assay results from PubChem BioAssay AID624483 (NMMLSC, 2012).
# Among all 360,000 compounds or so, about 11,000 (3.1%) were called active. Inconclusive results (about 2%) are left out. The sample as a whole holds a higher share of actives than the screen did. Unmarked numbers belong to inactive results. Rule as the data show it: active = fluorescence intensity above about 16000; inconclusive = no clear call, values can overlap the other calls; inactive = below that.
# Assay: counter-screen for toxin protease inhibitors: compound fluorescence, primary screen, artefact control for toxin protease inhibitor project, biochemical, multiplex microsphere, HTS (AID 624483)
# Details: compound autofluorescence counterscreen, microsphere flow cytometry; stronger effect = higher value
row,Compound,fluorescence intensity
1,CNC(=S)NNC(=O)c1sccc1OCc1ccccc1,22300 (active)
2,CC(C)C1CC2=C(C(=O)OC(C)(C)O2)C(c2ccc(F)cc2)O1 (centres undefined),5880
3,CC(C)CNC(=S)NNC(=O)c1nn(C)cc1Cl,8820
4,CC(c1ccccn1)N(C)C(=O)c1ccc2nc(Cc3cccc(Cl)c3)oc2c1 (centres undefined),5500
5,NC(=O)Nc1cccc(C(F)(F)F)c1,23300 (active)
6,CC1CC(C)CN(CC(=O)N2c3ccccc3CCc3ccccc32)C1 (centres undefined),17600 (active)
7,O=C(Nc1ccc(S(=O)(=O)N2CCc3ccccc3C2)cc1)c1ccccc1,22600 (active)
8,O=c1c2ccccc2nc(-c2ccccc2)n1-c1ccccn1,4770
9,COc1ccc(-c2cc3nc(NCCOc4ccccc4)ccn3n2)cc1,4480
10,c1ccc(COc2ccccc2CNCc2cccnc2)cc1,7500
11,NNc1nc2c(Cl)cccc2s1,6940
12,CCOc1ccc(NC(=O)N(CCC(C)C)C(C)c2ccco2)cc1 (centres undefined),2150
13,C/C(=N\NS(=O)(=O)c1ccccc1)c1c(O)cc(C)oc1=O,5910
14,Cc1nc(Nc2ccc(S(=O)(=O)N3CCCC3)cc2)c2nnn(Cc3ccccc3)c2n1,2010
15,COCCCNC(=O)CNC(=S)N(Cc1cc(OC)c(OC)c(OC)c1)C1CCCC1,2570
16,C[C@H]1COc2cc(N3CCSCC3)ccc2S(=O)(=O)N1,5560
17,CC(=O)OCC(C)n1c(=O)c2ccccc2n1C(C)=O (centres undefined),6200
18,O=C1CCCC(O)=C1N=Nc1ccc2ncsc2c1,2580
19,COc1ccc([N+](=O)[O-])cc1N(CC(O)Cn1nnc2ccccc21)S(=O)(=O)c1ccc(C)cc1 (centres undefined),17900 (active)
20,Cc1ccc(-c2nnc(SCC(=O)N/N=C/c3cccs3)n2-c2ccc(C)cc2)cc1,2620

row,Compound,fluorescence intensity
1,Cc1ccc2c(c1)N(CC(=O)N1CCCC(C)C1)C(=O)CO2 (centres undefined),6170
2,Cc1ccccc1Cn1c(C)c(C(=O)NCc2cccc(C(F)(F)F)c2)sc1=O,5450
3,O=S(=O)(NC1CCCCC1N1CCCCC1)c1ccc(Cl)cc1 (centres undefined),5790
4,Cc1ccc(-n2c(Cc3cccs3)nnc2SCC(=O)OC(C)C)cc1,23800 (active)
5,COc1ccc(-c2cc(-c3ccc(N)cc3)nc(N)c2C#N)cc1OC,4760
6,NC(=O)C1CCN(CC(O)CSc2ccc(F)cc2)CC1 (centres undefined),3520
7,CCCOn1c(-n2nc(C)cc2C)nc2ccccc2c1=O,23500 (active)
8,COC(=O)c1ccc2nc(C3CCCCC3)c(Cc3cccc(F)c3)n2c1,4850
9,CCOCCC(=O)Nc1ccc2c(c1)c(=O)n(C)n2-c1ccc2ccccc2c1,4100
10,CCCCc1ccc(S(=O)(=O)NC(=O)C2(C)CCN2C(=O)c2ccccc2)cc1 (centres undefined),3420
11,CCc1nc2ccc(C(=O)N3CCC(O)(Cc4ccccc4)CC3)cn2c1N(C)C(=O)Cc1ccccc1,3520
12,Cc1cc(NC(=O)Nc2ccc(Cl)cc2)n(-c2ccccc2)n1,5820
13,COc1ccc(CNC(=O)C2CC(c3ccc(C(F)(F)F)cc3)=NO2)cc1 (centres undefined),4040
14,COc1ccc(-n2c(SCC(=O)OC(C)C)nnc2-c2ccccn2)cc1,23500 (active)
15,COC(=O)Nc1ccc(S(=O)(=O)N(C)CC(F)(F)C(F)F)cc1,3990
16,CCCC1NC(=O)NC(C)=C1C(=O)OCC (centres undefined),20200 (active)
17,Cc1ccc(Cn2c(C)c(C(=O)NCc3ccccc3C(F)(F)F)sc2=O)cc1,5600
18,O=C(O)CCC(=O)N(Cc1cccs1)Cc1cccs1,9340
19,O=C(c1c(F)cccc1Cl)N1CCN(c2ccccn2)CC1,6090
20,O=C(NCCCNc1ccc([N+](=O)[O-])cc1Cl)c1ccccc1F,4790

row,Compound,fluorescence intensity
1,O=C(CCc1ccc(S(=O)(=O)N2CCOCC2)cc1)NN=C1CCCCCCC1,2120
2,COC(=O)[C@]12CCCCC=C1N(Cc1ccco1)C(=O)[C@H](CC(=O)NCC1CCCCC1)C2,4680
3,Cc1ccc(NS(=O)(=O)c2ccc(-c3coc(C)n3)cc2)c(C)c1,5350
4,CCN(c1ccccc1)S(=O)(=O)c1ccc(C(=O)Nc2ccccc2OC)cc1,3100
5,Cc1ccc(OCCCC(=O)Nc2ccc(S(=O)(=O)Nc3cc(C)nc(C)n3)cc2)cc1,5510
6,CC(C)CC(NC(=O)C1CCCN1C(=O)[C@@H](C)NC(=O)OCc1ccccc1)C(=O)NCC(N)=O (some centres undefined),3990
7,CC/S(CC1CC1(Cl)Cl)=N\S(=O)(=O)c1ccc(C)cc1 (centres undefined),19500 (active)
8,Nc1ncnc2c1ncn2[C@@H]1O[C@H](C(=O)N2CCSC2)[C@@H](O)[C@H]1O,5590
9,Cc1cccc(N2CCN(c3ccc(C(N)=O)cc3[N+](=O)[O-])CC2)c1C,4080
10,Nc1[nH]c(C(=O)c2ccccc2)c(-c2ccc(Br)cc2)c1C(=O)NC1CC1,4400
11,Cc1nccn1-c1ccc(NC(=O)[C@H]2O[C@@H](n3ccc(=O)[nH]c3=O)[C@H](O)[C@@H]2O)cc1,5140
12,CCc1nc2ccc(C(=O)N3CCN(S(=O)(=O)CC)CC3)cn2c1N(C=O)CCC(C)C,3570
13,CCc1ccc(NC(=O)C(=O)NNC(=O)c2cccs2)cc1,5780
14,CCOC(=O)N1CCN(C(=S)Nc2ccc(C)cc2C)CC1,2140
15,CCOC(=O)c1cnc2c(c(C)nn2CC)c1Cl,4390
16,O=C(/C=C/[C@H]1O[C@@H](n2cnc3c(NC(=O)c4ccccc4)ncnc32)[C@H](O)[C@@H]1O)NCc1ccccc1,6020
17,COc1ccc(-c2nc3ccc(Br)cn3c2Cc2ccc(C)cc2)cc1OC,4350
18,CCCCOc1ccc(Cl)cc1CSc1nncn1N,20700 (active)
19,Cc1cc(C)c(C)c(S(=O)(=O)Nc2cccnc2)c1C,6330
